In the library only some 4% were active in any assay of this set; here they are far more common.
TROY NFkB inh: inhibitors of TROY-dependent NF-kB signaling; actives 0.98% (n = 360,000); inhibition, % at 10 µM; Q293 LMP1-TROYcd NF-kB luciferase reporter, 4 h; AID 1347056;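 active = compounds whose plate-normalised and pattern-corrected inhibition of the luciferase reporter signal at the single screening dose is 50% or more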
CF NFkB inh: cystic fibrosis NF-kB activation inhibition. actives 0.86% (n = 360,000). inhibition, % at 5 µM. KKLEB NF-kB-GFP reporter, PAF-induced, GFP fluorescence overnight;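 active = at least 50% inhibition at 5 µM, scaled per plate between neutral and stimulator controls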;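 also: PAF is a Pseudomonas aeruginosa culture filtrate used as stimulus; plate controls were PAF-stimulated DMSO wells for no effect and unstimulated DMSO wells for full effect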
HIF-2a block: blocks HIF-2a reporter activity | 786-0 RCC cells HIF-2a reporter, luciferase luminescence, overnight | inhibition, % at 18.8 µM | actives 0.72% (n = 360,000) | AID 624352;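 active = inhibition of the luminescence signal of 40% or more relative to plate controls, in a single-dose primary screen at 18.75 µM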
TWEAK-Fn14 inh: TWEAK-Fn14 signaling inhibition. TWEAK-stimulated Fn14 reporter cells, luciferase luminescence, 8 h. inhibition, % at 10 µM. actives 2% (n = 360,000); in the data active = inhibition above about 50%
Peg3 prom inh: Peg3 promoter activity inhibition; HeLa PEG-Prom luciferase reporter, luminescence, overnight; inhibition, % at 20 µM; actives 1.7% (n = 360,000); AID 588405;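 active = inhibition of at least 50% at 20 µM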
KKLEB tox: counter-screen for CF NF-kB inhibitors: cytotoxicity. KKLEB CF airway cells viability, ATPlite luminescence, overnight; stronger effect = lower value; cells stimulated with P. aeruginosa culture filtrate. activity change (cytotoxicity), % at 5 µM. actives 0.36% (n = 360,000). AID 602141;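 active = corrected activity change at or below -50% at 5 µM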
Active calls of the source: *; · = no result given.

SMILES	TROY NFkB inh	CF NFkB inh	HIF-2a block	TWEAK-Fn14 inh	Peg3 prom inh	KKLEB tox
O=C(O)C1C2CCCCC2=C2CCCCC2C1C(=O)O (stereo not given)	2	19	24	3	53*	-14
COc1ccc(-c2csc(N3CCN(c4cc(C)nc5ccccc45)CC3)n2)cc1OC	42	24	5	52*	100*	-17
Nn1c(=S)[nH]c2sc3c(c2c1=O)CCCC3	75*	17	-6	53*	-2	-3
CCOC(=O)c1c(NC(=O)CSc2nc3ccccc3o2)sc(C(C)=O)c1C	34	-1	-71	69*	-93	-6
CCC1CSC(Nc2ccc(C(=O)/C=C/c3cccc(C)c3)cc2)=N1 (stereo not given)	-11	24	-84	52*	-29	-15
CC(C)Oc1ccc(/C(O)=C2/C(=O)C(=O)N(CCN3CCNCC3)C2c2ccc(C(C)C)cc2)cc1 (stereo not given)	-25	-4	5	9	-2	-6
COc1ccc(Nc2nnc(-c3ccncc3)s2)cc1Cl	51*	-21	8	38	21	4
Cc1ccc(C2=NN(C(=O)CNCCO)C(c3cccs3)C2)cc1 (stereo not given)	-56	0	-180	-17	-137	1
O=C(NC(Cc1ccc(O)cc1)C(=O)N=Nc1c(O)[nH]c2ccccc12)c1ccccc1 (stereo not given)	-3	4	22	27	19	-2
O=C(NCCCN1CCOCC1)c1ccc2c(c1)N(Cc1c(F)cccc1Cl)C(=O)CS2	-6	-18	12	39	7	2
CCCN(CC(=O)Nc1ccccc1OC)C(=O)CCC(=O)c1ccc(OCC)cc1	-15	-5	3	4	19	3
Cc1nc(N)nc(N)c1-c1ccc(Cl)c(Cl)c1	4	10	22	12	23	-10
O=C1/C(=C/c2ccccc2F)SC(=S)N1CCC(=O)N1CCCCC1CCO (stereo not given)	5	-1	4	8	53*	1
CCCC(C)(C)C(=O)N1CCC1(C)C(=O)NS(=O)(=O)c1ccc(Br)cc1 (stereo not given)	-4	11	9	6	-3	-5
Cc1ccc(C(=O)Sc2cccccc2=O)cc1	-32	-6	29	102*	103*	-17
NC(c1csc(Nc2cc(NCCCO)ncn2)n1)c1ccccc1Cl (stereo not given)	12	15	14	15	1	-5
O=C(CCCSc1nc(-c2ccco2)cc(C(F)(F)F)n1)NCC1CCCO1 (stereo not given)	·	0	8	71*	6	3
Cc1cccc(CN2C(=O)[C@@H]3Cc4c([nH]c5ccccc45)C(C)(C)N3C2=O)c1	38	17	6	50	35	-3
CCOC(=O)CCCC(=O)Nc1ncnc2c1C(c1ccccc1)c1c(ccc3ccccc13)O2 (stereo not given)	13	-11	25	-5	36	4
CCc1nc2c(OCc3ccc(OC(F)F)cc3)cccn2c1N(C)C(=O)c1ccc(OC)cc1	0	-21	-1	1	20	-6
C=CCNc1nc(NCCOC)c2sc(-c3ccccc3)cc2n1	-25	-59	-63	-16	-21	4
COc1cc(OC)cc(C2=Cc3ccccc3C(CC(=O)c3ccco3)N2c2ccc(-c3cncnc3)cc2)c1 (stereo not given)	-8	·	19	16	·	·
C=CCNC(=O)C1CC2Cn3c(nc4cc(Cl)c(Cl)cc43)C2N1C (stereo not given)	22	26	-28	14	-19	-8
CC(=O)Nc1ccc(NC(=O)C(C)OC(=O)CNS(=O)(=O)c2ccc(Br)cc2Cl)cc1 (stereo not given)	23	-13	27	15	16	17
CN(C)CCCN(C(=O)c1ccc(S(=O)(=O)N2CCc3ccccc3C2)cc1)c1nc2c(F)cccc2s1	-23	14	10	0	-21	-12
SMILES	TROY NFkB inh	CF NFkB inh	HIF-2a block	TWEAK-Fn14 inh	Peg3 prom inh	KKLEB tox
NC(c1csc(Nc2ccc(C(=O)c3ccccc3)cc2)n1)C1CCCCC1 (stereo not given)	21	36	3	7	97*	-10
O=C(NCc1ccccc1F)c1ccc(S(=O)(=O)N2CCCC2)cc1	12	8	3	10	2	1
CC(C)N1C(=O)S/C(=C/c2ccc(Sc3nc4ccccc4[nH]3)o2)C1=O	59*	16	-32	89*	25	-12
COc1ccccc1NC1CCCCC1NS(=O)(=O)c1ccccc1 (stereo not given)	1	26	9	20	5	17
CN(C)CCC1(C2=CCCC2)CC/C(=C/c2ccc(Cl)cc2)C1=O (stereo not given)	8	-11	-12	-3	95*	10
CCNC(=S)NNC(=O)Cn1c(=O)c2c(ncn2CCOC)n(Cc2ccccc2)c1=O	-1	10	15	93*	13	2
O=C(c1ccco1)N1CCN(S(=O)(=O)c2c(Cl)cccc2Cl)CC1	-11	7	8	92*	8	-4
COc1ccc(/C=N/NC(=S)Nc2ccccc2[N+](=O)[O-])cc1O	86*	4	-60	93*	-28	-10
O=C(CCN1C(=O)/C(=C\c2ccccc2)SC1=S)Nc1ccc(C(=O)O)cc1	0	18	19	14	12	0
COc1cccc(NC(=O)c2cc3ccccc3oc2=O)c1	22	-26	-166	86*	-71	-5
FC(F)(F)c1cc(CCN2CCNC[C@@H]2Cc2ccccc2)cc(C(F)(F)F)c1	-24	25	-2	3	102*	-11
CCN(CC)S(=O)(=O)c1ccc(N2CCCCC2)c(NC(=O)C2CCN(C(=O)c3ccc(F)cc3)CC2)c1	10	-5	-18	-18	8	2
O=C(CCCN1C(=O)/C(=C/c2ccc3c(c2)OCO3)SC1=S)Nc1cccc(C(=O)O)c1	31	3	88*	56*	28	-24
O=C(O)C1CCCCC1C(=O)Nc1ccc2c(c1)OCCO2 (stereo not given)	69*	9	-13	83*	-3	1
COC(=O)CCNC(=O)CCc1ccc(S(=O)(=O)N2CCCCCC2)cc1	3	-9	5	-17	11	12
CCc1cc2c(COC(=O)c3cccc(S(C)(=O)=O)c3)cc(=O)oc2cc1O	33	12	0	56*	28	-5
COc1cc(OC)cc(C(=O)OCC(=O)c2cc(C)n(CC3CCCO3)c2C)c1 (stereo not given)	-9	-9	-37	-5	-128	-18
CN(C)C(=O)CSc1ncnc2scc(-c3ccccc3)c12	15	9	13	-1	13	-5
O=C(/C=C/c1ccccc1)NCCS(=O)(=O)N1CCN(c2ccc(F)cc2)CC1	1	19	9	6	11	-8
CCCCn1nnc(NC(=O)Cc2ccc(Cl)cc2)n1	·	-1	-5	74*	5	0
